The source of these data is PubChem BioAssay.

Molecules are shown by their SMILES. Calls of active or inactive are those of the source.

The subject of test [1] is Plasmodium falciparum Sir2 (PF13_0152, Sir2A). The experiment in a line: Plasmodium falciparum Sir2A binding compounds – biochemical, small-molecule microarray, 635 nm fluorescence, primary screen (AID 1098).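 Also: score merges spot fluorescence intensity with its signal-to-noise ratio.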 The conditions noted are these: fluorescence 635 nm, higher = more signal.
Test [2] is described as follows: probe aDKK1 binding to arrayed compounds – biochemical, biotinylated probe, 635/667 nm fluorescence, primary screen (AID 1099).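 Also: score merges 667nm spot fluorescence with signal to noise across triplicate slides.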 Conditions: small-molecule microarray, higher = more signal.
The nature of test [3]: probe aCHRDL2 binding to arrayed compounds – biochemical, biotinylated probe, 635/667 nm fluorescence, primary screen (AID 1100). The conditions noted are these: small-molecule microarray, higher = more signal.
Test [4] can be described thus: change in splice reporter luminescence, either direction, cell-based, HEK293, spliceosome inhibition project, primary screen (AID 1101).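 Also: HEK293 cells carrying a splicing-competent luciferase reporter gene; test concentration not given here.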 Conditions: HEK293 splicing luciferase reporter, 24 h, higher = more signal, called active from +8 up or from −8 down.
Test [5] addresses Fibroblast growth factor 10 (Homo sapiens) (UniProt O15520). The experiment in a line: compounds binding fibroblast growth factor 10 – biochemical, small-molecule microarray, 635 nm fluorescence, primary screen (AID 1102). The conditions noted are these: FGF10 binding, fluorescence 635 nm, higher = more signal.
In test [6] the test system is glycogen synthase kinase-3 (GSK3A per assay name; protocol says GSK3B). In words: compounds binding glycogen synthase kinase-3 – biochemical, small-molecule microarray, 635 nm fluorescence, GSK3A, primary screen (AID 1103). Also: the record names both GSK3A and GSK3B. Conditions: fluorescence 635 nm, higher = more signal.
The target in test [7] is Epidermal growth factor receptor (Homo sapiens) (UniProt P00533). The experiment in a line: compounds binding epidermal growth factor receptor – biochemical, small-molecule microarray, 635 nm fluorescence, primary screen (AID 1104).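 Also: score merges 667 nm emission intensity with spot signal to noise over triplicate slides.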 The conditions noted are these: EGFR binding, higher = more signal.
Test [8] addresses Follistatin-related protein 3 (Homo sapiens) (UniProt O95633). The experiment in a line: compounds binding follistatin-related protein 3 – biochemical, small-molecule microarray, 635 nm fluorescence, primary screen (AID 1105).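 Also: score merges emission near 667 nm and signal to noise per printed spot across three slides.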 Conditions: FSTL3 binding, higher = more signal.
The target in test [9] is Dickkopf-related protein 1 (Homo sapiens) (UniProt O94907). In words: small molecules binding DKK1 protein – biochemical, small-molecule microarray, 635 nm fluorescence scan, primary screen (AID 1106).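 Also: score merges emission near 667 nm with signal to noise over three replicate slides.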 Conditions: higher = more signal.
In test [10] the test system is Inhibin beta A chain (activin A). In words: small molecules binding activin A – biochemical, small-molecule microarray, 635 nm fluorescence scan, primary screen (AID 1107).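 Also: mouse activin A protein probed at 4.33 µg/mL on printed slides; score merges bound-protein fluorescence near 667 nm with spot signal-to-noise.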 The conditions noted are these: INHBA, higher = more signal.
The test system of test [11] is Human papillomavirus type 1a protein E7 (residues 44-93). In words: small molecules binding HPV E7 44-93 – biochemical, small-molecule microarray, residues 44-93, 635 nm fluorescence, primary screen (AID 1108).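 Also: E7 fragment applied at 1 µg/mL in TBST for 1 h at 4 C; score combines spot fluorescence with its signal to noise ratio.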 The conditions noted are these: fluorescence 635 nm, higher = more signal.
Test [12] is described as follows: hepatitis C replication reporter changes, two-sided – Huh7 cells, luciferase reporter, HCV replication inhibitor project, primary screen (AID 1109).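 Also: huh7 hepatoma cells harbouring a luciferase neomycin HCV replicon reporter; luciferase luminescence as measure of HCV replicon replication; test concentration not given here.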 The conditions noted are these: Huh7 HCV replicon luciferase reporter, 48 h; higher = more signal.
Test [13] has as its target Left-right determination factor 2 (Homo sapiens) (UniProt O00292). The experiment in a line: small molecules binding LEFTY2 protein – biochemical, small-molecule microarray, 635 nm fluorescence scan, primary screen (AID 1110). Conditions: higher = more signal.
Test [14] has as its target Calmodulin-1 (Homo sapiens) (UniProt P0DP23). The experiment in a line: small molecules binding calmodulin-1 with EGTA – biochemical, small-molecule microarray, Cy5-labelled CALM1, profiling panel (AID 1111).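 Also: labelled calmodulin applied in Tris saline Tween buffer holding calcium plus EGTA and DTT.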 Conditions: Cy5-CALM1 binding fluorescence, higher = more signal.
The target is the same in test [15]. The experiment in a line: small molecules binding Ca-loaded calmodulin-1 – biochemical, small-molecule microarray, Cy5-labelled CALM1, plus calcium, artefact control for SMM control-protein annotation, profiling panel (AID 1112).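 Also: score merges spot fluorescence with signal to noise from triplicate slides.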 Conditions: Cy5-CALM1 binding fluorescence, higher = more signal.
Test [16] is described as follows: probe aWnt5a binding to arrayed compounds – biochemical, biotinylated probe, 635/667 nm fluorescence, primary screen (AID 1113).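 Also: score merges 667 nm fluorescence intensity with signal-to-noise per printed feature.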 The conditions noted are these: small-molecule microarray, higher = more signal.
Test [17] is described as follows: probe aShh binding to arrayed compounds – biochemical, biotinylated probe, 635/667 nm fluorescence, primary screen (AID 1114).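 Also: probe is biotin-labelled aShh protein from a stem cell growth factor screen; measures binding of labelled protein to compounds printed on the slide; score merges feature fluorescence at 667 nm with signal-to-noise.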 Conditions: small-molecule microarray, higher = more signal.
Test [18] is described as follows: probe aNog binding to arrayed compounds – biochemical, biotinylated probe, 635/667 nm fluorescence, primary screen (AID 1115).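 Also: probe is biotinylated aNog protein used at 0.15 µg/mL for 1 h at 4 C; z-score combines 667 nm fluorescence of each spot with its signal to noise.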 The conditions noted are these: small-molecule microarray, higher = more signal.
Test [19] deals with Torsin-1A-interacting protein 1 (Homo sapiens) (UniProt Q5JTV8). In words: compound microarray binding of lysate hLAP1 – cell lysate, small-molecule microarray, COS7 lysate, 635/667 nm fluorescence, primary screen (AID 1116). The conditions noted are these: 635 nm fluorescence, higher = more signal.
Test [20] deals with Alpha-bungarotoxin (Bungarus multicinctus) (UniProt P60615). In words: compounds binding labelled alpha-BTX control protein – biochemical, small-molecule microarray, Alexa647 label, 635/667 nm fluorescence, artefact control for SMM control protein annotation, profiling panel (AID 1117). The conditions noted are these: alpha-BTX-A647 binding fluorescence, higher = more signal.
Alpha-bungarotoxin (Bungarus multicinctus), sequence (P60615 whole entry, looked up): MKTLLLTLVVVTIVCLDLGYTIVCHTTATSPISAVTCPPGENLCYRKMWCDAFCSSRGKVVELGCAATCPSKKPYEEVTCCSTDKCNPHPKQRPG

Left-right determination factor 2 (Homo sapiens), sequence (O00292 whole entry, looked up): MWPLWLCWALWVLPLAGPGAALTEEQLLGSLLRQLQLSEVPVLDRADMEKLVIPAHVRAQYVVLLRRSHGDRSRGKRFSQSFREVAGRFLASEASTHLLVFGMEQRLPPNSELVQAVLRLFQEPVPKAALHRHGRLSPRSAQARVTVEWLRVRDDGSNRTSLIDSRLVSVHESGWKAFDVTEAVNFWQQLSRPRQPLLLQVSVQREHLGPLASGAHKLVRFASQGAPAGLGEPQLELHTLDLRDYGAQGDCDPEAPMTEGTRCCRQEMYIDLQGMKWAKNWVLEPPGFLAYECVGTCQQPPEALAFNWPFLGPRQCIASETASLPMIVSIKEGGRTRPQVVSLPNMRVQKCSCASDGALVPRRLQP
Torsin-1A-interacting protein 1 (Homo sapiens), sequence (Q5JTV8 whole entry, looked up): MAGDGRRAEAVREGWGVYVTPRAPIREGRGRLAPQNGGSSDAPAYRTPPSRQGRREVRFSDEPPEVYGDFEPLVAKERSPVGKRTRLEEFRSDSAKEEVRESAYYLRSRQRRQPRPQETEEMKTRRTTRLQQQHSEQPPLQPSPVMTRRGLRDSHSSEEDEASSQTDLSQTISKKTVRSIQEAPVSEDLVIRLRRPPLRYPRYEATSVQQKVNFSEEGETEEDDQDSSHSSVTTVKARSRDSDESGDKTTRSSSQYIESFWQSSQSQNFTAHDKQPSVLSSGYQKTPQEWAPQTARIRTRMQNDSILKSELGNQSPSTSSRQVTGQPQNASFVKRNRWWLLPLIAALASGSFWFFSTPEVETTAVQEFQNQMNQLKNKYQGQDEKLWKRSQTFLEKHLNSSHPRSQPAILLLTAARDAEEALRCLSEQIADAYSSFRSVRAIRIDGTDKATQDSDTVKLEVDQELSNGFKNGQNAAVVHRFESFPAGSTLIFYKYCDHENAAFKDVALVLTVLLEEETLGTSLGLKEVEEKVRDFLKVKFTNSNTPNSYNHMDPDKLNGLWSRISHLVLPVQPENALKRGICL
Dickkopf-related protein 1 (Homo sapiens), sequence (O94907 whole entry, looked up): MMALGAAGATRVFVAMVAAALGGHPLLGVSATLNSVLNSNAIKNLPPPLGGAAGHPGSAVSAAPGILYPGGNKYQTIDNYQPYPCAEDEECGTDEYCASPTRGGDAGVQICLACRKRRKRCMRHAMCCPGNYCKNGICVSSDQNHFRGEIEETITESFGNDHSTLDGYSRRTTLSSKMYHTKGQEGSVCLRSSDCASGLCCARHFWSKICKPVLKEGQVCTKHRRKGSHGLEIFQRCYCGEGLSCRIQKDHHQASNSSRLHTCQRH
Fibroblast growth factor 10 (Homo sapiens), sequence (O15520 whole entry, looked up): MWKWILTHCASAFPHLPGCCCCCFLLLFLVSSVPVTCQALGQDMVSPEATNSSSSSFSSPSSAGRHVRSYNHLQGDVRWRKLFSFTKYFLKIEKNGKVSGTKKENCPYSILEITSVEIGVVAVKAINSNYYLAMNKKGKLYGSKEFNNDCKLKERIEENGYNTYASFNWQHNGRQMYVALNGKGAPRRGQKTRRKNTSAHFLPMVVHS
Epidermal growth factor receptor (Homo sapiens), sequence (P00533 whole entry, looked up): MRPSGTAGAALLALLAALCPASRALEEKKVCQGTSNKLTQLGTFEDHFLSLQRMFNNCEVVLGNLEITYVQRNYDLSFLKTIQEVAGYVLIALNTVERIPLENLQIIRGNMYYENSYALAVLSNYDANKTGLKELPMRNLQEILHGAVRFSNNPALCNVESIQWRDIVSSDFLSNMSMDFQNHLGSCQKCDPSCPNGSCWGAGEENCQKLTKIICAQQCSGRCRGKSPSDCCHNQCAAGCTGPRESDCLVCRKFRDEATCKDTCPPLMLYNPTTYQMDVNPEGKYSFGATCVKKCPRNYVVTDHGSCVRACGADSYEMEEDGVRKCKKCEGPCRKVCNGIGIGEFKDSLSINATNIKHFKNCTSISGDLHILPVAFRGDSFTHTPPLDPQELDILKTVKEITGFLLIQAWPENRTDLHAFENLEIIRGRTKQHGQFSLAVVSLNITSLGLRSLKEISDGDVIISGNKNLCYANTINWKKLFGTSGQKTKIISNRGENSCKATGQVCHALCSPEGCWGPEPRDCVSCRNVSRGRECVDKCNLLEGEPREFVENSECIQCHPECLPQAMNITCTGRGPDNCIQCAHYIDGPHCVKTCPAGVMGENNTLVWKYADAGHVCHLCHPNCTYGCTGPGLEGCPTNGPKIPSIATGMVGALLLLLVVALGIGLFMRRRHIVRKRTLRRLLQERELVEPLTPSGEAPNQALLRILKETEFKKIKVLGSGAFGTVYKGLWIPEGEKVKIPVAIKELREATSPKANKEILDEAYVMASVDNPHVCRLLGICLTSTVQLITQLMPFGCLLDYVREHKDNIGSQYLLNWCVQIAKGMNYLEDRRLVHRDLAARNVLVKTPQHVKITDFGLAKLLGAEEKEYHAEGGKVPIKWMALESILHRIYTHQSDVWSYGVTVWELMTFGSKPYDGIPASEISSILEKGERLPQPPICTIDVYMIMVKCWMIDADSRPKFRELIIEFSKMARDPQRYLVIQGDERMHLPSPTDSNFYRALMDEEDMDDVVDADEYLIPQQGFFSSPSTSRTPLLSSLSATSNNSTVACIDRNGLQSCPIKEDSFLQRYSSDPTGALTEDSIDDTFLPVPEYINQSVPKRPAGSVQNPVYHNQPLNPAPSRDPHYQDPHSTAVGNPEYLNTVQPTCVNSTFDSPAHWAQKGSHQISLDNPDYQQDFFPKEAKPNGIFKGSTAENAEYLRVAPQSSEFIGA
Follistatin-related protein 3 (Homo sapiens), sequence (O95633 whole entry, looked up): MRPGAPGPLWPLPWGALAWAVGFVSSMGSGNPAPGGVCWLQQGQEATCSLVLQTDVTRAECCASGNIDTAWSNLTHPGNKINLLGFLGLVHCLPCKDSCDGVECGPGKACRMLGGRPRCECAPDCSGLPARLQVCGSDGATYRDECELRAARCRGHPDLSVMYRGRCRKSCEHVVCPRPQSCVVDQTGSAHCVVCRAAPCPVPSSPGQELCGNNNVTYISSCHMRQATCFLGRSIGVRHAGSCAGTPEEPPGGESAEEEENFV

For the compound `C=CCC(OC(C)=O)[C@@H]1[C@@H](N(Cc2ccc(-c3cccc(C(F)(F)F)c3)o2)C(=O)Cc2ccc(F)cc2)c2cc(OCCCO)ccc2N1C(=O)Cc1ccc(OC)cc1` (stereo not given in full), the composite z-score is -0.0392 in [1]; -0.264 in [2]; 0.385 in test [3]; -0.0139 in test [5]; -2.4 in [6]; -0.983 in test [7]. For the same compound, the composite z-score in test [8] is -0.106; in [9], -0.731; in [10] it was 0.898; in [11], -2.04; in test [13], -0.665; in [14], -0.718. The composite z-score is -0.751 in test [15]; -0.18 in [16]; -0.138 in test [17]; -0.463 in test [18]; -0.354 in test [19]; -0.167 in test [20]. In addition, the figures for the z-score in test [4] and in [12] were -1.59 (inactive) and -1.36, respectively.

With `CCCC=C(CCC)[C@@H](NC(=O)Oc1ccc(F)cc1)c1ccc(C(=O)OC)cc1`, the composite z-score in [1] is 0.217; in test [2] it was 0.346; in [3], 0.893; in test [5] it was 0.441; in [6], -0.102; in test [7], 0.267. The composite z-score in [8] was 0.495; in test [9], -0.284; in test [10], 0.602; in test [11], 1.32; in [13] it was 0.354; in [14] it was 0.977. Further, the composite z-score in test [15] worked out at 1.13; in [16], 0.0307; in test [17] it was 0.336; in [18] it was 0.83; in [19], 0.303; in test [20] it was 0.799. Further, the z-score in test [4] is -1.86 (inactive); in [12], -2.48.

As to `C=CCNC(=O)[C@@H]1[C@H]2C(=O)O[C@H](c3ccccc3)[C@H](c3ccccc3)N2[C@H](c2ccccc2OCCO)[C@@]12C(=O)N(C(=O)OCCOC)c1ccc(C#CCNC(N)=O)cc12`, the composite z-score in [1] was 1.43; in test [2], 0.0834; in test [3] it was 0.447; in [5], 0.738; in test [6], 0.581; in test [7] it was 0.444. The composite z-score in test [8] is 0.921; in test [9], -0.0253; in test [10], 0.38; in [11], 1.36; in test [13], 0.213; in test [14], 1.58. The composite z-score in test [15] was 0.27; in test [16], -0.0196; in test [17], -0.739; in test [18], 0.658; in test [19], 0.96; in test [20] it was 1.76. Moreover, the z-score in test [4] is -0.938 (inactive); in test [12], -1.19.

Regarding `OC([C@@H]1CC(c2ccccc2)=NO1)[C@H]1CC(c2ccccc2)=NO1` (stereo not given in full), the composite z-score was -0.345 in test [1]; -0.29 in test [2]; -0.136 in test [3]; 0.0725 in test [5]; -0.453 in [6]; -0.29 in test [7]. The composite z-score was 0.031 in [8]; 0.446 in [9]; 0.672 in test [10]; -0.0304 in test [11]; 0.176 in test [13]; -0.181 in [14]. Further, the composite z-score in test [15] is -0.416; in test [16] it was 0.0317; in [17], -0.214; in test [18], -0.234; in test [19], 0.11; in test [20] it was -0.0544. The z-score was -0.247 (inactive) in [4] and 0.341 in [12].

Regarding `Cc1ccc(S[C@]2(C(=O)NCC(F)(F)F)CC(=O)N(C(C)C)[C@@H]2c2ccc(CO)cc2I)cc1`, the composite z-score in test [1] is 0.903; in [2] it was 0.372; in test [3], 0.893; in test [5], 0.203; in test [6], -0.547; in [7] it was -0.619. Moreover, the composite z-score in test [8] is -1.02; in [9], -0.78; in test [10], 0.743; in test [11], -0.554; in test [13], -0.754; in test [14] it was -0.0874. In addition, the composite z-score was 0.363 in [15]; -0.101 in test [16]; -0.0192 in test [17]; 0.986 in test [18]; -0.261 in [19]; -0.472 in test [20]. The z-score in test [4] was -0.465 (inactive); in test [12] it was -1.76.

Consider `CC(C)C(CO)N1C(=O)[C@@H]2[C@H]3C(=O)OCC=C[C@H]3OC23C=CCN(C(C)C)C(=O)[C@@H]13` (stereo not given in full), for which the composite z-score in [1] is -0.542; in test [2], -0.202; in test [3] it was -0.25; in [5], -0.321; in [6], 0.269; in [7], 0.0755. The composite z-score is 0.354 in test [8]; 0.254 in test [9]; 0.756 in test [10]; -0.432 in test [11]; -0.0108 in test [13]; -0.531 in [14]. Also, the composite z-score in test [15] is -1.11; in test [16], -0.2; in [17] it was -0.223; in [18], -0.0926; in test [19] it was -0.262; in test [20], -0.557. Moreover, the z-score in test [4] was 0.181 (inactive); in test [12], 1.07.
